As a reminder, the viability is a read-out of living cells in per cent, often relative to untreated cells.

A short description of assay [1]: qHTS drug screen for cell cycle checkpoint inhibitors in PARPi-resistant BRCA-mutant ovarian cancer cell lines. (AID 1963452; calls by dose curve). The settings on record: PEO1/OlaR viability, CellTiter-Glo luminescence, 96 h, stronger effect = lower value. An outline of the steps:
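PEO1, PEO4 and PEO1/OlaR ovarian cancer cells, 600 per well, exposed 96 h at 37C to a dilution series. Viability read by CellTiter-Glo luminescence, normalized to DMSO and empty wells; activity summarized as Z-AUC.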
(In general: Quantitative high-throughput screening tests each substance at several concentrations.)

Assay [2] can be described thus: Quantitative High-Throughput drug screen in 47 multiple myeloma cell lines against the NCATS MIPE library collection: OCIMY7_PLB cell viability assay (AID 1918987). Also: nearly all actives have a fitted effect of over 65% in size. Also: potency is read from the fitted curve at half-maximal effect. Particulars: OCI-MY7 myeloma viability, CellTiter-Glo ATP, 48 h; series mostly up to 45.8 µM. The procedure, abridged: (§1)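 500 cells/well; MIPE 4.0 drugs pin-transferred; 48 h, 37C, 5% CO2. CellTiter-Glo, 5 min RT, luminescence. Controls: DMSO 100%, media 0%.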

The nature of assay [3]: Quantitative High-Throughput drug screen in 47 multiple myeloma cell lines against the NCATS MIPE library collection: OPM1_PLB cell viability assay (AID 1918989). Also: nearly all actives have a fitted effect of over 40% in size. Also: potency is read from the fitted curve at half-maximal effect. The settings on record: CellTiter-Glo, 48 h; series mostly up to 45.8 µM. The procedure, abridged: as §1
In general terms: In ATP-based viability assays light output follows the ATP content of the culture.

Assay [4] in a line: Quantitative High-Throughput drug screen in 47 multiple myeloma cell lines against the NCATS MIPE library collection: U266_ATCC cell viability assay (AID 1919864). Also: nearly all actives have a fitted effect of over 35% in size. Also: potency is read from the fitted curve at half-maximal effect.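 As to viability (% of DMSO control): 0% = media-only wells without cells and 100% = DMSO-only wells.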 The settings on record: U266 myeloma viability, CellTiter-Glo ATP luminescence, 48 h; series mostly up to 45.8 µM. The procedure, abridged: as §1
The nature of assay [5]: Quantitative High-Throughput drug screen in 47 multiple myeloma cell lines against the NCATS MIPE library collection: XG6_PLB cell viability assay (AID 1919865). Also: nearly all actives have a fitted effect of over 40% in size. Also: potency is read from the fitted curve at half-maximal effect. The settings on record: XG6 myeloma viability, CellTiter-Glo ATP luminescence, 48 h; series mostly up to 45.8 µM. An outline of the steps: as §1
Assay [6] can be described thus: Quantitative High-Throughput drug screen in 47 multiple myeloma cell lines against the NCATS MIPE library collection: XG1_PLB cell viability assay (AID 1919866). Also: nearly all actives have a fitted effect of over 35% in size. Also: potency is read from the fitted curve at half-maximal effect. The settings on record: CellTiter-Glo ATP, 48 h; series mostly up to 45.8 µM. An outline of the steps: as §1
The nature of assay [7]: Quantitative High-Throughput drug screen in 47 multiple myeloma cell lines against the NCATS MIPE library collection: VP6_DJ cell viability assay (AID 1919867). Also: nearly all actives have a fitted effect of over 40% in size. Also: potency is read from the fitted curve at half-maximal effect.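 As to viability (% of DMSO): 100% = DMSO-only wells and 0% = wells with media alone.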 The settings on record: ATP luminescence, 48 h; series mostly up to 45.8 µM. The procedure, abridged:
as §1

Assay [8] is described as follows: Quantitative High-Throughput drug screen in 47 multiple myeloma cell lines against the NCATS MIPE library collection: PE2_PLB cell viability assay (AID 1919869). Also: nearly all actives have a fitted effect of over 35% in size. Also: potency is read from the fitted curve at half-maximal effect.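 As to viability (% of control): 100% = DMSO-only wells and 0% = cell-free media-only wells.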 Particulars: PE2_PLB myeloma cells viability, ATP luminescence, 48 h; series mostly up to 45.8 µM. An outline of the steps: as §1
A short description of assay [9]: Quantitative High-Throughput drug screen in 47 multiple myeloma cell lines against the NCATS MIPE library collection: PCM6_Riken cell viability assay (AID 1919870). Also: nearly all actives have a fitted effect of over 30% in size. Also: potency is read from the fitted curve at half-maximal effect. The settings on record: CellTiter-Glo ATP, 48 h; series mostly up to 45.8 µM. The procedure, abridged: as §1
Assay [10] is described as follows: Quantitative High-Throughput drug screen in 47 multiple myeloma cell lines against the NCATS MIPE library collection: SKMM1_PLB cell viability assay (AID 1919863). Also: nearly all actives have a fitted effect of over 35% in size. Also: potency is read from the fitted curve at half-maximal effect. The settings on record: SKMM1 myeloma viability, CellTiter-Glo ATP, 48 h; viability: stronger effect = lower value. The procedure, abridged:
as §1

A short description of assay [11]: Quantitative High-Throughput drug screen in 47 multiple myeloma cell lines against the NCATS MIPE library collection: RPMI8226_ATCC cell viability assay (AID 1919871). Also: nearly all actives have a fitted effect of over 30% in size. Also: potency is read from the fitted curve at half-maximal effect. The settings on record: RPMI8226 myeloma viability, CellTiter-Glo ATP luminescence, 48 h; series mostly up to 45.8 µM. An outline of the steps: as §1
Assay [12] in a line: Quantitative High-Throughput drug screen in 47 multiple myeloma cell lines against the NCATS MIPE library collection: KMS11_JCRBsus cell viability assay (AID 1919873). Also: nearly all actives have a fitted effect of over 50% in size. Also: potency is read from the fitted curve at half-maximal effect.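 As to viability (% of control): 100% = DMSO-only wells and 0% = media-only wells without cells.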 Particulars: KMS11 myeloma viability, CellTiter-Glo ATP luminescence, 48 h; series mostly up to 45.8 µM. An outline of the steps: as §1
Assay [13] is described as follows: Quantitative High-Throughput drug screen in 47 multiple myeloma cell lines against the NCATS MIPE library collection: KMS28BM_JCRB cell viability assay (AID 1919874). Also: nearly all actives have a fitted effect of over 35% in size. Also: potency is read from the fitted curve at half-maximal effect. Particulars: CellTiter-Glo ATP, 48 h; series mostly up to 45.8 µM. The procedure, abridged:
as §1

Assay [14] can be described thus: Quantitative High-Throughput drug screen in 47 multiple myeloma cell lines against the NCATS MIPE library collection: OPM2_DSMZ cell viability assay (AID 1919872). Also: nearly all actives have a fitted effect of over 30% in size. Also: potency is read from the fitted curve at half-maximal effect. Particulars: OPM2 myeloma viability, CellTiter-Glo ATP luminescence, 48 h; series mostly up to 45.8 µM. The procedure, abridged: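 Viability readout: CellTiter-Glo luminescence following 5 min room-temperature incubation with reagent. Prior exposure: 48 h, 37C, humidified 5% CO2, 500 cells per well.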

A short description of assay [15]: qHTS for identification of novel therapeutic agents for treatment of microphthalmiaassociated transcription factor (MiT) renal cell carcinoma (RCC) (AID 1963991).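 Also: curves scaled with 100% = DMSO viability and 0% = empty wells.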 The settings on record: CellTiter-Glo, 48 h, stronger effect = lower value. The procedure, abridged: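 UOK109/UOK124/UOK145 (TFE3 fusions, three partners); 500 cells/well; MIPE v4.0, 1912 cpds, 11 conc.; 48 h, 37 C; CellTiter-Glo, 15 min RT; lum. Norm.: DMSO 100%, empty 0%.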

A short description of assay [16]: Quantitative High-Throughput drug screen in 47 multiple myeloma cell lines against the NCATS MIPE library collection: UTMC2_PLB cell viability assay (AID 1919868). Also: nearly all actives have a fitted effect of over 55% in size. Also: potency is read from the fitted curve at half-maximal effect.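 As to viability (% of DMSO control): 100% = DMSO-only wells and 0% = media-only wells without cells.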 Particulars: CellTiter-Glo ATP luminescence, 48 h; viability (% of DMSO control): at 45.8 µM (top of the series) unless noted. The procedure, abridged: as §1
Assay [17] in a line: Quantitative High-Throughput drug screen in 47 multiple myeloma cell lines against the NCATS MIPE library collection: OCIMY5_PLB cell viability assay (AID 1918988). Also: potency is read from the fitted curve at half-maximal effect; nearly all actives have a fitted effect of over 65% in size. The settings on record: OCI-MY5 myeloma viability, ATP luminescence, 48 h; series mostly up to 45.8 µM. The procedure, abridged:
as §1

Where [18] appears, read: measured here: PEO1 parental Z-AUC.
The mark [19] stands for this setting: TFE3-RCC UOK109 viability, measured here: UOK109 Z-AUC.
Where [20] appears, read: TFE3-RCC viability, measured here: UOK124 Z-AUC.
[21] abbreviates: TFE3-RCC viability, measured here: UOK145 Z-AUC.

Inconclusive results are not listed. Activity calls are given as the source filed them. Unless noted, calls follow the shape of the dose curve; as a rule, active = well fitted cell-killing curve with a large enough effect; inconclusive = small, poorly fitted or top-dose-only effect, or effect the other way; inactive = no such curve, though single readings can be large or run the other way.

On to `C=CC(=O)N1CCC[C@@H](n2nc(-c3ccc(Oc4ccccc4)cc3)c3c(N)ncnc32)C1`, for which the Z-AUC in [1] is 0.296 (inactive); in assay [1] (setting [18]), 0.501; in assay [1] (measured here: PEO4 Z-AUC), 0.517.

Regarding `NCC(=O)Nc1ccc(-n2nc(C(F)(F)F)cc2-c2ccc3c(ccc4ccccc43)c2)cc1`, the Potency is 16.6 µM (active) in assay [2]; 18.7 µM (active) in [3]; 20.9 µM (active) in [4]; 18.7 µM (active) in assay [5]; 16.6 µM (active) in [6]; 18.7 µM (active) in assay [7]. Moreover, the Potency in [8] and in assay [9] was 20.9 µM (active) each time. In addition, the results for the Z-AUC in assay [1], in assay [1] (setting [18]) and in assay [1] (measured here: PEO4 Z-AUC) were 0.362 (inactive), -0.764 and -0.389, respectively.

On to `COc1cccc(-c2ccc(NC(=O)C3=C(C(=O)O)CCC3)c(F)c2)c1`, for which the Potency is 6.62 µM (active) in assay [3]; 5.9 µM (active) in assay [10]; 13.2 µM (active) in [4]; 4.18 µM (active) in assay [6]; 3.32 µM (active) in [9]; 13.2 µM (active) in assay [11]. For the same compound, the values for the Potency in assay [12] and in assay [13] were 14.8 µM (active) and 18.7 µM (active), respectively. Besides, the Z-AUC in assay [1] was 0.233 (inactive); in assay [1] (setting [18]), 0.433; in assay [1] (measured here: PEO4 Z-AUC), 0.985.

As to `COc1ccc(CC2c3cc(OC)c(OC)cc3CC[N+]2(C)CCC(=O)OCCCCCOC(=O)CC[N+]2(C)CCc3cc(OC)c(OC)cc3C2Cc2ccc(OC)c(OC)c2)cc1OC` (stereo unspecified), the Potency in assay [2] was 4.13 µM (active); in assay [6], 1.46 µM (active). Besides, the viability (% of control) in assay [3] was 96.3% [at 5.15 µM] (inactive); in assay [8] it was 81% [at 5.15 µM] (inactive); in assay [12], 114% [at 5.15 µM] (inactive). Moreover, in [4], the viability (% of DMSO control) is 135% [at 5.15 µM] (inactive). In addition, in [14], the viability (% of DMSO) is 116% [at 5.15 µM] (inactive). In assay [13], the viability, % of control is 110% [at 5.15 µM] (inactive). Besides, the Z-AUC in [1] is 0.349 (inactive); in assay [1] (setting [18]), 0.569; in assay [1] (measured here: PEO4 Z-AUC), 0.213.

Consider `C1Cc2[nH]nc(-c3nn[nH]n3)c2C1`, for which, in assay [10], the viability is 115% (inactive). Besides, the Potency result in [5], in assay [6], in assay [8], in assay [11], in assay [14] and in assay [13] was “inactive” in each case. Further, the figures for the Z-AUC in assay [1], in assay [1] (setting [18]) and in assay [1] (measured here: PEO4 Z-AUC) were -0.759 (inactive), -0.47 and -0.646, respectively. Besides, the z-score was -0.0239 in [15] (setting [19]), 0.708 in assay [15] (setting [20]) and 0.169 in [15] (setting [21]).

Take `COc1cc2ncn(-c3cc(OCc4ccccc4C(F)(F)F)c(C(N)=O)s3)c2cc1OC`: the Potency in assay [2] is 0.332 µM (active); in assay [3] it was 0.743 µM (active); in assay [10] it was 0.166 µM (active); in [4] it was 18.7 µM (active); in [6], 0.209 µM (active); in [7], 18.7 µM (active). Besides, the Potency in assay [8] is 18.7 µM (active); in assay [9], 5.9 µM (active); in assay [11], 5.26 µM (active); in assay [12], 0.296 µM (active); in [13], 0.526 µM (active). Besides, the results for the Z-AUC in [1], in assay [1] (setting [18]) and in assay [1] (measured here: PEO4 Z-AUC) were -1.24 (inactive), -0.678 and -1.55, respectively.

`CCN1CCN(Cc2ccc(-c3cc4c(N[C@H](C)c5ccccc5)ncnc4[nH]3)cc2)CC1`: the Potency entry in assay [2] was “inactive”. The Potency in assay [3] is 0.372 µM (active); in assay [4] it was 0.166 µM (active); in assay [16], 0.662 µM (active); in assay [9], 1.66 µM (active); in assay [12], 3.72 µM (active); in assay [13], 2.96 µM (active). Besides, the Z-AUC in assay [1] was -1.03 (inactive); in assay [1] (setting [18]), 0.0439; in assay [1] (measured here: PEO4 Z-AUC), -0.489.

Regarding `COc1cccc(Nc2c(C(N)=O)cnc3c(C)cc(S(=O)(=O)c4cccc(C(=O)N(C)C)c4)cc23)c1`, the Potency result in assay [3], in assay [5], in [6], in assay [7], in [8] and in [11] was “inactive” in each case. Also, the Potency result in assay [14], in assay [12] and in [13] was “inactive” in each case. In addition, the viability in assay [10] was 113% (inactive). Besides, the Z-AUC is -0.363 (inactive) in assay [1], 0.84 in assay [1] (setting [18]) and 0.84 in assay [1] (measured here: PEO4 Z-AUC). Also, the z-score in [15] (setting [19]) worked out at 1.38; in [15] (setting [20]), 0.911; in [15] (setting [21]), 0.957.

With `Cc1coc2c1C(=O)C(=O)c1c-2ccc2c1CCCC2(C)C`, the Potency in assay [17] is 14.8 µM (active); in assay [3] it was 20.9 µM (active); in assay [10], 18.7 µM (active); in assay [7], 20.9 µM (active); in [14], 16.6 µM (active). For the same compound, the Potency entry in assay [4] and in [13] was “inactive” throughout. The Z-AUC is 1.2 (inactive) in assay [1], 0.989 in assay [1] (setting [18]) and 0.949 in assay [1] (measured here: PEO4 Z-AUC).

Consider `NC(=O)c1cccc2cn(-c3ccc([C@@H]4CCCNC4)cc3)nc12`, for which the Potency entry in assay [3], in [4], in [16], in [9], in [11] and in [14] was “inactive” in each case. The Potency entry in assay [12] and in assay [13] was “inactive” in each case. Moreover, the Potency in [7] was 18.7 µM (active). In addition, the Z-AUC in assay [1] is 0.523 (inactive); in assay [1] (setting [18]), -0.0942; in [1] (measured here: PEO4 Z-AUC), 0.435.
